Reference: PubChem BioAssay (Tox21)
Several values for one entry are separate records, joined by “and”; a condition that tells them apart may be missing. Equal values may be shown once. Some compounds were tested as several samples or in several runs, with calls that do not always agree. Activity calls are given as the source filed them. Unless noted, calls come from the whole dose curve; as a rule, active = well fitted curve in the direction sought with a large enough effect in the repeat runs; inconclusive = weak or mixed curves; inactive = no such curve, though single readings can be large; an effect the other way counts as inactive or inconclusive.

Tests used:
[1] = qHTS assay to identify small molecule antagonists of the thyroid receptor (TR) signaling pathway - cell viability counter screen (AID 743064); note: nearly all actives have a fitted effect of over 50% in size; note: potency is the fitted concentration of half-maximal effect
How it was run: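 Viability of T3-stimulated (1 nM final) GH3.TRE-Luc cells is measured by CellTiter-Fluor fluorescence after 23.5 h compound exposure at 37 °C plus 30 min reagent incubation.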

[2] = molecular target: Estrogen receptor (Homo sapiens) (UniProt P03372); assay: qHTS assay to identify small molecule antagonists of the estrogen receptor alpha (ER-alpha) signaling pathway (AID 743069; active = well fitted curve in the direction sought with a large enough effect in the signal ratio in the repeat runs, not every such curve was filed as active; inconclusive = weak or mixed curves, or effect the other way; inactive = no such curve, though single readings can be large or run the other way; the % refers to the signal ratio; note: potency is the fitted concentration of half-maximal effect)
How it was run: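 In this cell-based reporter format, GripTite HEK293 cells harbouring ER-alpha-UAS-bla were grown overnight with 2% charcoal-stripped FBS, dosed with DMSO-dissolved compounds, then challenged with 17beta-estradiol. After 18 hr at 37C, beta-lactamase activity was detected by FRET fluorescence.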

[3] = qHTS assay to identify small molecule antagonists of the estrogen receptor alpha (ER-alpha) signaling pathway - cell viability counter screen (AID 743074; calls by dose curve; note: nearly all actives have a fitted effect of over 45% in size; note: potency is the fitted concentration of half-maximal effect)
[4] = molecular target: Estrogen receptor (Homo sapiens) (UniProt P03372); assay: qHTS assay to identify small molecule agonists of the estrogen receptor alpha (ER-alpha) signaling pathway (AID 743075; calls by dose curve)
[5] = molecular target: Estrogen receptor (Homo sapiens) (UniProt P03372); assay: qHTS assay to identify small molecule agonists of the estrogen receptor alpha (ER-alpha) signaling pathway using the BG1 cell line (AID 743079); note: nearly all actives have a fitted effect of over 20% in size; note: potency is the fitted concentration of half-maximal effect
[6] = qHTS assay to identify small molecule antagonists of the estrogen receptor alpha (ER-alpha) signaling pathway using the BG1 cell line (AID 743080; calls by dose curve;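 note: BG1 cells stimulated with 17beta-estradiol alongside compound; nearly all actives have a fitted effect of over 25% in size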; note: potency is the fitted concentration of half-maximal effect)
How it was run: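 Endogenous full-length ER-alpha in BG1-Luc-4E2 cells drives a stably integrated 4×ERE luciferase gene; compounds were tested against 17beta-estradiol over 21.5 h, with luminescence and multiplexed viability fluorescence recorded.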

[7] = qHTS assay to identify small molecule antagonists of the estrogen receptor alpha (ER-alpha) signaling pathway using the BG1 cell line - cell viability counter screen (AID 743081);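 note: compound given together with 17beta-estradiol as the ER stimulus; nearly all actives have a fitted effect of over 45% in size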; note: potency is the fitted concentration of half-maximal effect
Aromatase (Homo sapiens) = Aromatase (Homo sapiens) (UniProt P11511); assay: qHTS assay to identify aromatase inhibitors (AID 743083); note: nearly all actives have a fitted effect of over 55% in size; note: potency is the fitted concentration of half-maximal effect
[8] = qHTS assay to identify small molecule antagonists of the thyroid receptor (TR) signaling pathway (AID 743065); note: nearly all actives have a fitted effect of over 55% in size; note: potency is the fitted concentration of half-maximal effect
How it was run: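 GH3.TRE-Luc rat pituitary cells (two TREs driving luciferase) were dosed with compound, then stimulated with 1 nM T3 (final) for 23.5 h at 37 C. ONE-Glo luminescence was the read-out, with CellTiter-Fluor fluorescence as the cytotoxicity counter-screen.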

[9] = test system: thyroid hormone receptor (rat, GH3 cells); assay: qHTS assay to identify small molecule agonists of the thyroid receptor (TR) signaling pathway (AID 743066; calls by dose curve; note: potency is the fitted concentration of half-maximal effect)

Measured: Potency

Chain of Aromatase (Homo sapiens) (P11511 whole entry, looked up): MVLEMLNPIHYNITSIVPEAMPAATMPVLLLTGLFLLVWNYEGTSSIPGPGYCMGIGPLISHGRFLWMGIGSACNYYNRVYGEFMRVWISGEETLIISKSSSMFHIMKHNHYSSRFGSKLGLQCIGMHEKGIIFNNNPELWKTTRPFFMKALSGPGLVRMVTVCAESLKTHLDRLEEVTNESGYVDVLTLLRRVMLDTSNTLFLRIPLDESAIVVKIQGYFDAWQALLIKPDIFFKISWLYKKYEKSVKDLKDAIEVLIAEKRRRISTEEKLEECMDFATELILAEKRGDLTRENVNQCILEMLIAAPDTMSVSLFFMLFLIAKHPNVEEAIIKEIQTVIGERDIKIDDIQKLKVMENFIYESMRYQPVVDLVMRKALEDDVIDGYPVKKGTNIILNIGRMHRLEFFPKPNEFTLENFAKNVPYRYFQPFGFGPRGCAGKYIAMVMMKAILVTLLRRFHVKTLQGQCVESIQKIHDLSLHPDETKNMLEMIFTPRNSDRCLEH
Chain of Estrogen receptor (Homo sapiens) (P03372 whole entry, looked up): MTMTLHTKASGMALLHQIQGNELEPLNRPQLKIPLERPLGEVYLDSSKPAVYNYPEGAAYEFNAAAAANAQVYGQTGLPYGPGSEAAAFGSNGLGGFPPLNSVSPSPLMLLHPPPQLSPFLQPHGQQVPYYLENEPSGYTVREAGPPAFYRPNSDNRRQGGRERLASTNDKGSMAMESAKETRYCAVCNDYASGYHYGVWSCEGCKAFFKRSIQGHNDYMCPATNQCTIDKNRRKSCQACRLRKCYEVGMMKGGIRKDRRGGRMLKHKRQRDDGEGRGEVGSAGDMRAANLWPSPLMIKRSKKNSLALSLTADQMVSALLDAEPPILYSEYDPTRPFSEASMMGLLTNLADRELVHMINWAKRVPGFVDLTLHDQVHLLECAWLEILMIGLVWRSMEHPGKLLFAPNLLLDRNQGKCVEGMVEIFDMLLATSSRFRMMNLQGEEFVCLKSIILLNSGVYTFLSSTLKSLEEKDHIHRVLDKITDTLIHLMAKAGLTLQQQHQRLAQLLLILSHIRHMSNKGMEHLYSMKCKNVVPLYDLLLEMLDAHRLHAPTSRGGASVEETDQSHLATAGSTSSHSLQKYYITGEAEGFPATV

NC(=O)C(Cl)(Cl)Cl
inactive: [1] | [2] | [3] | [4] | [6] | [7] | Aromatase (Homo sapiens)
active: [5] 68.9 µM

CC(C)(C)c1cc([N+](=O)[O-])cc([N+](=O)[O-])c1O
active: [1] 8.61 µM | [8] 3.43 µM | [7] 21.6 µM | Aromatase (Homo sapiens) 15.3 µM

O=C(C(Cl)(Cl)Cl)C(Cl)(Cl)Cl
inactive: [8] | [9] | [2] | [3] | [4] | [5] | [6] | [7] | Aromatase (Homo sapiens)

O=C(CCl)c1ccc(Cl)cc1Cl
active: [8] 1.5 µM and 3.44 µM | [3] 38.9 µM
inactive: [9] | [2] | [4] | [5] | [6] | [7] | Aromatase (Homo sapiens)

ClCc1ccccc1
inactive: [8] | [9] | [2] | [3] | [4] | [5] | [6] | [7] | Aromatase (Homo sapiens)

O=C(CBr)OCc1ccccc1
inactive: [1] | [2] | [3] | [6] | [7] | Aromatase (Homo sapiens)

Clc1ccc(C2(Cn3cncn3)CC(Br)CO2)c(Cl)c1 (stereo not drawn)
inactive: [1] | [9] | [3] | [4] | [7]
active: Aromatase (Homo sapiens) 17.1 µM

CNC(C)Cc1ccccc1OC (stereo not drawn)
inactive: [8] | [9] | [2] | [3] | [4] | [5] | [6] | [7] | Aromatase (Homo sapiens)

COP(=S)(OC)Oc1cc(Cl)c(I)cc1Cl
inactive: [1] | [9] | [3] | [7] | Aromatase (Homo sapiens)

N#Cc1ccc(Cl)cc1
inactive: [1] | [2] | [4] | [5] | [6] | [7] | Aromatase (Homo sapiens)

O=C(N[C@H](c1ccccc1)[C@@H]1CN2CCC1CC2)c1c(Cl)ccc(C(F)(F)F)c1Cl
active: [1] 15.6 µM | [8] 39.2 µM
inactive: [3]

CCOP(=S)(OCC)Oc1cc(Cl)c(Br)cc1Cl
inactive: [1] | [3] | [4] | [6] | [7] | Aromatase (Homo sapiens)

Cn1sc(Cl)cc1=O
active: [1] 68.6 µM
inactive: [9] | [2] | [3] | [4] | [5] | [6] | [7] | Aromatase (Homo sapiens)

CCC(C)(NC(=O)c1cc(Cl)c(C)c(Cl)c1)C(=O)CCl (stereo not drawn)
inactive: [7]
active: [1] 15.4 µM | [8] 8.69 µM | [2] 62 µM [inconclusive] | Aromatase (Homo sapiens) 61.5 µM

C[C@H]1CNCCc2ccc(Cl)cc21
inactive: [8] | [9] | [2] | [3] | [4] | [5] | [6] | [7] | Aromatase (Homo sapiens)

C=CCC1([C@H](C)CCC)C(=O)NC(=O)NC1=O
inactive: [8] | [9] | [2] | [3] | [4] | [5] | [6] | [7] | Aromatase (Homo sapiens)

CCn1cc[n+](C)c1
inactive: [1] | [3] | [7]
inactive and 49.2 µM (active): [9]

COc1nn(CSP(=S)(OC)OC)c(=O)s1
inactive: [9] | [2] | [4] | [5] | [6] | [7]
active: [8] 68.6 µM | Aromatase (Homo sapiens) 61.1 µM

CN(C)c1ccc(N(C)C)cc1
inactive: [8] | [9] | [4] | [7]

CCCN(CCC)c1c([N+](=O)[O-])cc(S(C)(=O)=O)cc1[N+](=O)[O-]
inactive: [8] | [9] | [3] | [4] | [6] | [7] | Aromatase (Homo sapiens)

[CH3][Sn]([CH3])([Cl])[Cl]
inactive: [9] | [3] | [7] | Aromatase (Homo sapiens)
active: [8] 55.4 µM and 68.6 µM

COC(C)(C)CCC[C@H](C)C/C=C/C(C)=C/C(=O)OC(C)C
inactive: [9] | [3] | [7] | Aromatase (Homo sapiens)
active: [8] 61.1 µM

COc1ccc(-c2ccccc2)cc1NNC(=O)OC(C)C
inactive: [9] | [4] | [7] | Aromatase (Homo sapiens)
active: [8] 71.5 µM

Clc1cc(Cl)c(Cl)c(Cl)c1
inactive: [8] | [9] | [2] | [3] | [4] | [6] | [7] | Aromatase (Homo sapiens)

COP(=O)(OC)O/C(=C/Cl)c1cc(Cl)c(Cl)cc1Cl
active: [8] 28.8 µM | [2] 16.4 µM [inconclusive] | Aromatase (Homo sapiens) 40.7 µM
inactive: [9] | [7]

CCOP(=S)(Oc1ccc([N+](=O)[O-])cc1)c1ccccc1 (stereo not drawn)
inactive: [8] | [9] | [2] | [3] | [4] | [6] | [7] | Aromatase (Homo sapiens)
active: [5] 27.3 µM

N#CCC#N
inactive: [9] | [2] | [3] | [4] | [5] | [6] | [7] | Aromatase (Homo sapiens)
active: [8] 48.6 µM

CC1(C)CCC(Cc2ccc(Cl)cc2)C1(O)Cn1cncn1 (stereo not drawn)
active: [8] 61.1 µM | [2] 61.6 µM [inconclusive] | [6] 61.1 µM | Aromatase (Homo sapiens) 30.6 µM
inactive: [9] | [3] | [4] | [7]

C=CC(=O)OC
inactive: [8] | [9] | [3] | [7] | Aromatase (Homo sapiens)

CCOP(=O)(OCC)O/C(=C/Cl)c1ccc(Cl)cc1Cl
inactive: [9] | [3] | [4] | [5] | [7]
active: [8] 29.8 µM and 61.1 µM | [2] 21.9 µM [inconclusive] | [6] 54.5 µM | Aromatase (Homo sapiens) 27.3 µM

O=C(O)C(F)(F)C(F)(F)C(F)(F)C(F)(F)C(F)(F)C(F)(F)C(F)(F)C(F)(F)C(F)(F)F
active: [2] 15.5 µM [inhibitor]
inactive: [8] | [9] | [3] | [4] | [5] | [6] | [7] | Aromatase (Homo sapiens)

Clc1cc(C(Cl)(Cl)Cl)cnc1Cl
active: [8] 38.6 µM | Aromatase (Homo sapiens) 24.3 µM
inactive: [9] | [3] | [4] | [5] | [7]

CCCCCC[N+](=O)[O-]
inactive: [8] | [9] | [3] | [7] | Aromatase (Homo sapiens)

C/C=C/C=O
inactive: [8] | [9] | [3] | [7] | Aromatase (Homo sapiens)

CC(Cl)C(C)Cl (stereo not drawn)
inactive: [8] | [9] | [2] | [3] | [4] | [5] | [6] | [7] | Aromatase (Homo sapiens)

O=C(OC1CCCCC1)c1ccccc1C(=O)OC1CCCCC1
active: [8] 72.3 µM
inactive: [9] | [3] | [4] | [5] | [7]

O=C(NCc1cccnc1)Nc1ccc([N+](=O)[O-])cc1
active: [8] 68.6 µM
inactive: [9] | [2] | [3] | [4] | [5] | [6] | [7] | Aromatase (Homo sapiens)

C=CC(=O)NCNC(=O)C=C
inactive: [8] | [9] | [4] | Aromatase (Homo sapiens)
